# Laboratory results taken from the supplement of paper PMC8728848.
# The sample as a whole holds a higher share of the strongest signals than the screen did.
# Experiments:
# Assay in all cases: glycan array binding signal (z-score within array); higher = stronger binding
# Conditions in all cases: glycan notation: IUPAC condensed, linker removed
# [1] = molecular target: Fuc(a1-2)Gal(b1-3)[Fuc(a1-4)]GlcNAc
# Summary of the method: (§1)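 Glycan array data were curated from 3228 arrays in the Consortium for Functional Glycomics database and kept only where the protein sequence was available. Glycan names were converted to IUPAC-condensed notation, and columns mapping to the same glycan were averaged. The binding signal is a within-array Z-score, averaged across arrays of the same protein sequence at different concentrations or buffers and across linkers. Negative Z-scores can be read as non-binding.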
# [2] = molecular target: Fuc(a1-2)Gal6S(b1-3)GlcNAc6S
# Summary of the method: as §1
# [3] = molecular target: Fuc(a1-2)[Gal(a1-3)]Gal(b1-3)GlcNAc
# Summary of the method: as §1
# [4] = molecular target: Fuc(a1-2)[Gal(a1-3)]Gal(b1-3)GlcNAc(b1-2)Man(a1-3)[Fuc(a1-2)[Gal(a1-3)]Gal(b1-3)GlcNAc(b1-2)Man(a1-6)]Man(b1-4)GlcNAc(b1-4)GlcNAc
# Summary of the method: as §1
# [5] = molecular target: Fuc(a1-3)[Gal(b1-4)]Glc6S
# Summary of the method: as §1
# [6] = molecular target: Fuc(a1-3)[Gal(b1-4)]GlcNAc(b1-3)Gal(b1-4)[Fuc(a1-3)]GlcNAc
# Summary of the method: as §1
# [7] = molecular target: Fuc(a1-3)[Gal(b1-4)]GlcNAc6S
# Summary of the method: as §1
# [8] = molecular target: Gal(a1-3)Fuc(a1-2)Gal(b1-4)GlcNAc(b1-3)[Gal(a1-3)Fuc(a1-2)Gal(b1-4)GlcNAc(b1-6)]GalNAc
# Summary of the method: as §1
# Gal(a1-3)Gal(b1-3)GlcNAc = molecular target: Gal(a1-3)Gal(b1-3)GlcNAc
# Summary of the method: as §1
# Gal(b1-3)GalNAc = molecular target: Gal(b1-3)GalNAc
# Summary of the method: as §1
# [9] = molecular target: Gal(b1-3)GalNAc(a1-3)[Fuc(a1-2)]Gal(b1-4)Glc
# Summary of the method: as §1
# Gal(b1-3)GlcNAc(b1-2)Man = molecular target: Gal(b1-3)GlcNAc(b1-2)Man
# Summary of the method: as §1
# [10] = molecular target: Gal(b1-3)[Fuc(a1-4)]GlcNAc(b1-2)Man(a1-3)[Gal(b1-3)[Fuc(a1-4)]GlcNAc(b1-2)Man(a1-6)]Man(b1-4)GlcNAc(b1-4)[Fuc(a1-6)]GlcNAc
# Summary of the method: as §1
# [11] = molecular target: Gal(b1-3)[Neu5Ac(a2-6)]GalNAc
# Summary of the method: as §1
# Gal(b1-4)Glc6S = molecular target: Gal(b1-4)Glc6S
# Summary of the method: as §1
# [12] = molecular target: Gal(b1-4)GlcNAc(b1-3)Gal(b1-4)GlcNAc(b1-2)[Gal(b1-4)GlcNAc(b1-3)Gal(b1-4)GlcNAc(b1-6)]Man(a1-6)[Gal(b1-4)GlcNAc(b1-3)Gal(b1-4)GlcNAc(b1-2)Man(a1-3)]Man(b1-4)GlcNAc(b1-4)GlcNAc
# Summary of the method: as §1
# [13] = molecular target: Gal(b1-4)GlcNAc(b1-3)Gal(b1-4)GlcNAc(b1-3)Gal(b1-4)GlcNAc(b1-3)Gal(b1-4)GlcNAc(b1-2)Man(a1-3)[Gal(b1-4)GlcNAc(b1-3)Gal(b1-4)GlcNAc(b1-3)Gal(b1-4)GlcNAc(b1-3)Gal(b1-4)GlcNAc(b1-2)Man(a1-6)]Man(b1-4)GlcNAc(b1-4)[Fuc(a1-6)]GlcNAc
# Summary of the method: as §1
# [14] = molecular target: Gal(b1-4)GlcNAc(b1-3)Gal(b1-4)GlcNAc(b1-3)GalNAc
# Summary of the method: as §1
# [15] = molecular target: Gal(b1-4)GlcNAc(b1-6)Gal(b1-4)GlcNAc
# Summary of the method: as §1
# [16] = molecular target: Gal3S(b1-3)[Fuc(a1-4)]GlcNAc
# Summary of the method: as §1
# Gal3S6S(b1-4)GlcNAc6S = molecular target: Gal3S6S(b1-4)GlcNAc6S
# Summary of the method: as §1
# Gal6P(b1-4)GlcNAc = molecular target: Gal6P(b1-4)GlcNAc
# Summary of the method: as §1
# Gal6S(b1-4)Glc6S = molecular target: Gal6S(b1-4)Glc6S
# Summary of the method: as §1
# GalNAc(b1-4)GlcNAc6S = molecular target: GalNAc(b1-4)GlcNAc6S
# Summary of the method: as §1
# [17] = molecular target: Glc(a1-4)Glc(a1-4)Glc(a1-4)Glc
# Summary of the method: as §1
# [18] = molecular target: GlcNAc(b1-2)Gal(b1-3)GalNAc
# Summary of the method: as §1
# [19] = molecular target: GlcNAc(b1-2)Man(a1-3)[GlcNAc(b1-2)Man(a1-6)]Man(b1-4)GlcNAc(b1-4)[Fuc(a1-6)]GlcNAc
# Summary of the method: as §1
# [20] = molecular target: GlcNAc(b1-2)[GlcNAc(b1-6)]Man(a1-6)[GlcNAc(b1-2)Man(a1-3)]Man(b1-4)GlcNAc(b1-4)GlcNAc
# Summary of the method: as §1
# [21] = molecular target: GlcNAc(b1-3)Gal(b1-4)GlcNAc(b1-3)Gal(b1-4)GlcNAc(b1-3)GalNAc
# Summary of the method: as §1
# [22] = molecular target: GlcNAc(b1-3)[GlcNAc(b1-4)][GlcNAc(b1-6)]GlcNAc
# Summary of the method: as §1
# [23] = molecular target: Man(a1-3)[Man(a1-6)]Man(a1-6)[Man(a1-2)Man(a1-3)]Man(b1-4)GlcNAc(b1-4)GlcNAc
# Summary of the method: as §1
# [24] = molecular target: Man(a1-3)[Man(a1-6)]Man(a1-6)[Man(a1-3)]Man
# Summary of the method: as §1
# Man(a1-6)Man = molecular target: Man(a1-6)Man
# Summary of the method: as §1
# [25] = molecular target: Neu5Ac(a2-3)Gal(b1-3)GlcNAc(b1-2)Man(a1-3)[GlcNAc(b1-4)][Neu5Ac(a2-3)Gal(b1-3)GlcNAc(b1-2)Man(a1-6)]Man(b1-4)GlcNAc(b1-4)GlcNAc
# Summary of the method: as §1
# [26] = molecular target: Neu5Ac(a2-3)Gal(b1-3)GlcNAc(b1-4)Gal(b1-4)Glc
# Summary of the method: as §1
# Neu5Ac(a2-3)Gal(b1-4)Glc = molecular target: Neu5Ac(a2-3)Gal(b1-4)Glc
# Summary of the method: as §1
# [27] = molecular target: Neu5Ac(a2-3)Gal(b1-4)GlcNAc(b1-2)Man
# Summary of the method: as §1
# [28] = molecular target: Neu5Ac(a2-3)Gal(b1-4)GlcNAc(b1-2)[Neu5Ac(a2-3)Gal(b1-4)GlcNAc(b1-4)]Man(a1-3)[GlcNAc(b1-4)][Neu5Ac(a2-3)Gal(b1-4)GlcNAc(b1-4)Man(a1-6)]Man(b1-4)GlcNAc(b1-4)GlcNAc
# Summary of the method: as §1
# [29] = molecular target: Neu5Ac(a2-3)Gal(b1-4)GlcNAc(b1-3)Gal(b1-4)GlcNAc(b1-2)Man(a1-3)[Neu5Ac(a2-3)Gal(b1-4)GlcNAc(b1-3)Gal(b1-4)GlcNAc(b1-2)Man(a1-6)]Man(b1-4)GlcNAc(b1-4)GlcNAc
# Summary of the method: as §1
# [30] = molecular target: Neu5Ac(a2-3)[GalNAc(b1-4)]Gal(b1-4)GlcNAc
# Summary of the method: as §1
# [31] = molecular target: Neu5Ac(a2-6)Gal(b1-4)GlcNAc(b1-2)Man(a1-3)[Gal(b1-4)GlcNAc(b1-2)Man(a1-6)]Man(b1-4)GlcNAc(b1-4)GlcNAc
# Summary of the method: as §1
# [32] = molecular target: Neu5Ac(a2-6)Gal(b1-4)GlcNAc(b1-2)Man(a1-6)[Man(a1-3)]Man(b1-4)GlcNAc(b1-4)GlcNAc
# Summary of the method: as §1
# [33] = molecular target: Neu5Ac(a2-6)Gal(b1-4)GlcNAc(b1-2)[Neu5Ac(a2-6)Gal(b1-4)GlcNAc(b1-4)]Man(a1-3)[GlcNAc(b1-4)][Neu5Ac(a2-6)Gal(b1-4)GlcNAc(b1-4)Man(a1-6)]Man(b1-4)GlcNAc(b1-4)GlcNAc
# Summary of the method: as §1
# [34] = molecular target: Neu5Ac(a2-6)Gal(b1-4)GlcNAc(b1-3)Gal(b1-4)GlcNAc
# Summary of the method: as §1
# [35] = molecular target: Neu5Ac(a2-6)Gal(b1-4)GlcNAc(b1-3)Gal(b1-4)GlcNAc(b1-3)Gal(b1-4)GlcNAc(b1-2)Man(a1-3)[Neu5Ac(a2-6)Gal(b1-4)GlcNAc(b1-3)Gal(b1-4)GlcNAc(b1-3)Gal(b1-4)GlcNAc(b1-2)Man(a1-6)]GalNAc
# Summary of the method: as §1
# [36] = molecular target: Neu5Ac(a2-8)Neu5Ac(a2-3)[GalNAc(b1-4)]Gal(b1-4)Glc
# Summary of the method: as §1
# [37] = molecular target: Neu5Ac(a2-8)Neu5Ac(a2-8)Neu5Ac(a2-8)Neu5Ac(a2-3)[GalNAc(b1-4)]Gal(b1-4)Glc
# Summary of the method: as §1
# [38] = molecular target: Neu5Gc(a2-3)Gal(b1-3)[Fuc(a1-4)]GlcNAc
# Summary of the method: as §1
# Neu5Gc(a2-3)Gal(b1-4)Glc = molecular target: Neu5Gc(a2-3)Gal(b1-4)Glc
# Summary of the method: as §1
# [39] = molecular target: Neu5Gc(a2-3)Gal(b1-4)GlcNAc
# Summary of the method: as §1
binder,measurement,setting,value
CaSRK1 (Capsicum annuum) (protein) MALCKIFPFAFILLSCSCYLISGQRFDYPTANLSTTWINSVSAPHSIDYTDGSRIRAILLRGTFGPRYACGFYCNGNCESYLFAIFIVQTNSASQITSPAIGFPQVVWSANRNNPVKINSTLQLTAEGDLVLRDADGTLAWSTNTAGKSVAGLSLTDEGNLALFDSKNATVWQSFDHPTDALVPGQKLVPGMKLTASVSRTNWTAGGLFALSAIDNGLVAFVESNPPQKYFEASVGGSNTSGGSNYVKYLNGSLTLFTHSADTTELILISITPASSAQYMKLESNGHLKVYEWTSRGWREVDDLLTGFRGECNYPTVCGRYGICTMGQCSCPTSSSSRTYFRPIDVRRPSLGCSEVTKLTCQNTKKHSPLEVEDVDYFAFKAGISDTDLNTCKRACLEKCSCKAAFFRSGLNSSRTRGDCYLPTEIFSIMNNEKDRTRYDSVAFIKVQV,glycan array binding signal (z-score),[1],-0.523
same,glycan array binding signal (z-score),[2],2.31
same,glycan array binding signal (z-score),[3],2.37
same,glycan array binding signal (z-score),[4],-0.546
same,glycan array binding signal (z-score),[5],-0.056
same,glycan array binding signal (z-score),[6],0.387
same,glycan array binding signal (z-score),[7],0.606
same,glycan array binding signal (z-score),[8],3.39
same,glycan array binding signal (z-score),Gal(a1-3)Gal(b1-3)GlcNAc,3.11
same,glycan array binding signal (z-score),Gal(b1-3)GalNAc,-0.395
same,glycan array binding signal (z-score),[9],0.178
same,glycan array binding signal (z-score),Gal(b1-3)GlcNAc(b1-2)Man,5.29
same,glycan array binding signal (z-score),[10],-0.295
same,glycan array binding signal (z-score),[11],-0.368
same,glycan array binding signal (z-score),Gal(b1-4)Glc6S,-0.386
same,glycan array binding signal (z-score),[12],3.63
same,glycan array binding signal (z-score),[13],0.677
same,glycan array binding signal (z-score),[14],2.85
same,glycan array binding signal (z-score),[15],0.04
same,glycan array binding signal (z-score),[16],-0.07
same,glycan array binding signal (z-score),Gal3S6S(b1-4)GlcNAc6S,2.4
same,glycan array binding signal (z-score),Gal6P(b1-4)GlcNAc,-0.342
same,glycan array binding signal (z-score),Gal6S(b1-4)Glc6S,0.802
same,glycan array binding signal (z-score),GalNAc(b1-4)GlcNAc6S,0.352
same,glycan array binding signal (z-score),[17],0.933
same,glycan array binding signal (z-score),[18],-0.097
same,glycan array binding signal (z-score),[19],-0.143
same,glycan array binding signal (z-score),[20],-0.46
same,glycan array binding signal (z-score),[21],-0.477
same,glycan array binding signal (z-score),[22],-0.34
same,glycan array binding signal (z-score),[23],-0.258
same,glycan array binding signal (z-score),[24],-0.303
same,glycan array binding signal (z-score),Man(a1-6)Man,1.5
same,glycan array binding signal (z-score),[25],-0.549
same,glycan array binding signal (z-score),[26],0.467
same,glycan array binding signal (z-score),Neu5Ac(a2-3)Gal(b1-4)Glc,-0.089
same,glycan array binding signal (z-score),[27],7.73
same,glycan array binding signal (z-score),[28],0.06
same,glycan array binding signal (z-score),[29],1.33
same,glycan array binding signal (z-score),[30],-0.414
same,glycan array binding signal (z-score),[31],-0.423
same,glycan array binding signal (z-score),[32],-0.589
same,glycan array binding signal (z-score),[33],-0.513
same,glycan array binding signal (z-score),[34],-0.402
same,glycan array binding signal (z-score),[35],2.58
same,glycan array binding signal (z-score),[36],-0.56
same,glycan array binding signal (z-score),[37],-0.413
same,glycan array binding signal (z-score),[38],-0.319
same,glycan array binding signal (z-score),Neu5Gc(a2-3)Gal(b1-4)Glc,3.18
same,glycan array binding signal (z-score),[39],-0.416
